Results as given in PubChem BioAssay (EPA / NIEHS).
Active and inactive are the calls of the source. The calls were made as follows: active = hit-call score of the fitted dose curve at least 0.9, where 1 is the maximum; inactive = score below 0.9.

read-out: Alpha-fetoprotein (AFP) gene, AFP (gene 174); assay: LTEA_HepaRG_AFP: Life Technologies and Expression Analysis (LTEA) Assay for Alpha-fetoprotein (AFP) gene using HepaRG (AID 2283472); settings: mRNA level, 48 h; actives raise or lower the signal;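 as to AC50: AFP transcript by TaqMan qRT-PCR normalized to ACTB GAPDH and POLR2A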
Description: It is a marker of Undifferentiated hepatocyte.Data from the assay component LTEA_HepaRG_AFP was analyzed into 1 endpoint. This assay endpoint, LTEA_HepaRG_AFP, was analyzed with bidirectional fitting relative to DMSO as the negative control and baseline of activity. Using a type of inducible reporter, measures of mRNA induction for gain or loss-of-signal activity can be used to understand regulation of transcription factor activity. To generalize the intended target to other relatable targets, this assay endpoint is annotated to the background measurement intended target family, where the subfamily is assay control.
A total of 1060 chemcials from the ToxCast library were tested in eight-point concentration-response experiments. Cell culture and cytotoxicity assays were conducted at Thermo Fisher Scientific's Custom Services facility (Madison, WI). A single lot of human HepaRG cells (Thermo Fisher Scientific, Frederick, MD) was used for the cell culture experiments. 96-well format collagen type I coated plates of human HepaRG cells were prepared using established methods. Briefly, cryopreserved HepaRG cells were thawed, plated at a density of approximately 100,000 cells/well in HepaRG Thaw, Plate, and General Purpose media (HPRG770, Thermo Fisher Scientific), and incubated for 48 hours. 0.5% DMSO was selected as vehicle control to balance the requisite need of DMSO in HepaRG cultures to maintain differentiation (for example, baseline metabolism, proportions of hepatocytes vs. cholangiocytes), while enabling further hepatic receptor pathway activation (for example, PXR and CAR) in response to chemical exposure. 48 hours after plating, the culture medium was replaced with HepaRG Serum-Free Incudtion Media. Cells were exposed to each test chemical in duplicate and maintained in CO2 incubators for another 48 hours. Chemical plates were thawed to room temperature and 200x concentrations of treatment groups were prepared. 8-point conentration-reponse curves were made with the highest exposure at 100 uM, followed by half-log dilutions, all in 0.5% DMSO. Each test plate contained variouse controls, induction positive controls (1mM phenobarbital), cytotoxicity positive controls ([…] aflatoxin B1), vehicle controls (0.5% DMSO), and total lysis controls (0.5% DMSO). Cell morphology images were taken using an Essen IncuCyte FLR automated microscope, with six 96-well plates imaged in about 24 minutes. Images were captured and exported and JPEG files. Spent culture media was transfered to black-well plates for the LDH assay, and remaining media was sorted at -80 C for later use. Cells were treated with RLT buffer and frozen until shipped for gene expression analysis. Total RNA was isolated from the cell suspension in 75 uL of Buffer RLT (Qiagen, Germantown, MD 20874) by Quintiles/Expression Analysis (Durham, NC) using a custom isolation procedure. Total RNA from each plate well was transferred to a preamplification plate. Fluidigm's 96.96 Dynamic ArrayTM (Fluidigm, Amsterdam, the Netherlands) technology was used for gene expression analyses by quantitative reverse transcription polymerase chain reaction (qRT-PCR, performed by Quintiles/Expression Analysis, Durham, NC)89. Standard TaqManTM Assays (Applied Biosystems/ThermoFisher Scientific, Foster City, CA) were used to assess the expression of 93 genes selected based on their selectivity and sensitivity to important hepatic receptors known to be modulated by environmental chemicals; importance in human hepatocyte functionality; and hepatotoxicity. Three "housekeeping" endogenous control genes were also included and used for normalization: actin beta (ACTB), Glyceraldehyde 3 phosphate dehydrogenase (GAPDH) and RNA Polymerase II Subunit A (POLR2A). qRT-PCR was conducted according to the manufacturer's protocol.

| SMILES | AC50 | outcome |
| --- | --- | --- |
| Cc1c(COC(=O)[C@@H]2[C@H](/C=C(\Cl)C(F)(F)F)C2(C)C)cccc1-c1ccccc1 | 50 µM (active) | – |
| COCC(C)N(C(=O)CCl)c1c(C)csc1C (stereo not given) | – | inactive |
| CC(C)Oc1cccc(NC(=O)c2ccccc2C(F)(F)F)c1 | – | inactive |
| C=C(C)CN(CC)c1c([N+](=O)[O-])cc(C(F)(F)F)cc1[N+](=O)[O-] | – | inactive |
| Cc1cnc(C2=NC(C)(C(C)C)C(=O)N2)c(C(=O)O)c1 (stereo not given) | – | inactive |
| CCOC(=O)C(C)OC(=O)c1cc(Oc2ccc(C(F)(F)F)cc2Cl)ccc1[N+](=O)[O-] (stereo not given) | 50 µM (active) | – |
| CCCCOCN(C(=O)CCl)c1c(CC)cccc1CC | – | inactive |
| CC1(C)CON(Cc2ccccc2Cl)C1=O | – | inactive |
| Cc1cc(C)nc(Nc2ccccc2)n1 | – | inactive |
| Cc1ccc(N=CN(C)C=Nc2ccc(C)cc2C)c(C)c1 | – | inactive |
| O=C(Nc1ccccc1-c1ccc(Cl)cc1)c1cccnc1Cl | 52.5 µM (active) | – |
| COc1ccc(-c2ccccc2)cc1NNC(=O)OC(C)C | – | inactive |
| CC1(C)C(C=C(Cl)Cl)C1C(=O)OC(C#N)c1cccc(Oc2ccccc2)c1 (stereo not given) | – | inactive |
| COC(=O)N(C(=O)N1CO[C@@]2(C(=O)OC)Cc3cc(Cl)ccc3C2=N1)c1ccc(OC(F)(F)F)cc1 | 40 µM (active) | – |
| CS(=O)(=O)c1cc(C(F)(F)F)ccc1C(=O)c1cnoc1C1CC1 | – | inactive |
| CN/C(=N\[N+](=O)[O-])NCc1cnc(Cl)s1 | 50 µM (active) | – |
| COc1cc(OC)nc(NC(=O)NS(=O)(=O)c2ncccc2OCC(F)(F)F)n1 | – | inactive |
| CC1(C)CCC(=Cc2ccc(Cl)cc2)C1(O)Cn1cncn1 (stereo not given) | – | inactive |
| CCNP(=S)(OC)O/C(C)=C/C(=O)OC(C)C (stereo not given) | – | inactive |
| COC(=O)NS(=O)(=O)c1ccc(N)cc1 | – | inactive |

| SMILES | AC50 | outcome |
| --- | --- | --- |
| COCC(=O)N(c1c(C)cccc1C)C(C)C(=O)OC (stereo not given) | – | inactive |
| CC(C)=CC1C(C(=O)OCc2coc(Cc3ccccc3)c2)C1(C)C (stereo not given) | – | inactive |
| CCOc1nc(F)cc2nc(S(=O)(=O)Nc3c(Cl)cccc3Cl)nn12 | 25.3 µM (active) | – |
| COc1cc(Cl)c(OC)cc1Cl | – | inactive |
| CC(C)C1(C)N=C(c2ncccc2C(=O)O)NC1=O (stereo not given) | – | inactive |
| CCOc1nc(C(Cl)(Cl)Cl)ns1 | 1.77 µM (active) | – |
| CCOc1cc(C(C)(C)C)ccc1C1COC(c2c(F)cccc2F)=N1 (stereo not given) | 25.7 µM (active) | – |
| CC1(C)C(C(=O)OC(C#N)c2cccc(Oc3ccccc3)c2)C1(C)C (stereo not given) | – | inactive |
| Nc1c(Cl)c(Cl)nc(C(=O)O)c1Cl | – | inactive |
| O=c1n(Cl)c(=O)n(Cl)c(=O)n1Cl | – | inactive |
| COP(=O)(OC)O/C(C)=C/C(=O)N(C)C | – | inactive |
| COCc1cnc(C2=NC(C)(C(C)C)C(=O)N2)c(C(=O)O)c1 (stereo not given) | – | inactive |
| CNC(=O)Oc1cccc2ccccc12 | – | inactive |
| O=C(O)c1c(Cl)ccc2cc(Cl)cnc12 | – | inactive |
| CCOP(=O)(OCC)Oc1nc(Cl)c(Cl)cc1Cl | 75.9 µM (active) | – |
| COC(=O)NC(=S)Nc1ccccc1NC(=S)NC(=O)OC | – | inactive |
| CCNC(=O)NC(=O)C(C#N)=NOC | 75.6 µM (active) | – |
| CSC(=O)c1c(C(F)F)nc(C(F)(F)F)c(C(=O)SC)c1CC(C)C | 49.8 µM (active) | – |
| COP(=S)(OC)SCn1nnc2ccccc2c1=O | – | inactive |
| C=CCOC(=O)C(C)(C)OC(=O)c1cc(-n2c(=O)cc(C(F)(F)F)n(C)c2=O)ccc1Cl | – | inactive |
